Measurements: PubChem BioAssay AID1259309 (ICCB-Longwood Screening Facility, Harvard Medical School, 2017)
“And” between values parts separate entries of the source, which are not always exact repeats. Equal entries are not always repeated. Hit rate of the full screen: of about 330,000 compounds, about 1,800 (0.55%) were called active. This excerpt belongs to a sample that is enriched for actives. Values without a mark were called inactive. No stated cut-off is given here; in the data, active means growth inhibition above about 68%; inactive means the rest.

test: growth inhibition of ugtP-null S. aureus, primary screen, RN4220 ugtP deletion, OD600 (AID 1259309); settings: 16 h, stronger effect = higher value;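 further: plate controls were untreated wells for no effect and antibiotic for full effect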

Compound	growth inhibition
CN1CCN(N=Cc2ccc(-c3ccc([N+](=O)[O-])cc3Cl)o2)CC1	3.66%
N#CC(=NNc1cc(Cl)cc(Cl)c1)c1nnc2n1CCCCC2	-12%
COc1cc(OC)c(S(=O)(=O)Nc2ccccc2C(=O)O)cc1S(=O)(=O)Nc1ccccc1C(=O)O	7.58%
Cc1ccccc1N/C(SCc1ccc(Cl)cc1)=C(/C#N)C(N)=O	84.4% (active)
CCCCCn1c(=O)c(C(=O)NCc2ccccc2)c(O)c2ccccc21	44.1%
O=C(/C=C/Nc1ccccc1)c1cnc(-c2ccccc2)s1	-8.21%
CCCC1CCCCC=CCCCC(=O)OCCN1C(=O)OC(C)(C)C (stereo not given)	-29.8% and -2.83%
COC(=O)c1ccccc1-c1ccc(C=NNc2nc(N3CCCC3)nc(N3CCCC3)n2)o1	-8.43%
O=C(ON=Cc1ccc(N2CCCCC2)c([N+](=O)[O-])c1)c1c(F)cccc1F	-5.14%
CCOc1ccc(-c2cc(C)[n+](CCN(CC)CC)c(-c3ccc(OCC)cc3)c2)cc1	97.1% (active)
Nc1nonc1-n1nnc(C(=O)NN=Cc2ccc(Cl)cc2Cl)c1CN1CCCCC1	6.34%
CCN(CC(=O)Nc1ccc(OC)cc1)C(=O)CSCc1ccc(C)cc1	3.82%
N#C/C(=C/c1ccc(Cl)cc1)NC(=O)c1ccccc1	-7.93%
CC1=NOC(=O)C1=Cc1ccc(-c2ccc(Cl)c(C(=O)O)c2)o1	2.05%
COc1ccc(NC(=O)ON=Cc2ccc(Br)cc2)cc1	4.87%
Cc1ccc(-c2csc(N3CCCC3C(=O)NCCn3c(-c4ccncc4)nc4ccccc43)n2)cc1 (stereo not given)	12.4%
c1ccc(C2C3CN(Cc4cccnc4)C(c4ccccc4)C34CC2(c2ccccc2)C4)cc1 (stereo not given)	0.638%
OCc1ccc(-c2ccccc2)c(-c2ccccc2)c1	89.2% (active)
CC(=NNc1cccc(C(=O)O)c1)c1cc2ccccc2o1	5.08%
Cc1cc(SCC(=O)NN=Cc2ccc(O)c(O)c2)nc2ccccc12	-2.24%
c1ccc2c(CNn3cnnc3)cccc2c1	4.79%
O=C(CN1CCCCCC1)Nc1ccc(Br)cc1Br	4.57%
CC(C)=CCCC1(C)C=Cc2c(ccc3c2[nH]c2cc(O)c(C)cc23)O1 (stereo not given)	95.6% (active)

Compound	growth inhibition
Cc1ccc(OCC(=O)NNC(=S)NCc2ccccc2)cc1	-11.7%
O=C(Cn1nc2ccccc2n1)NN=Cc1cc(Cl)cc([N+](=O)[O-])c1O	2.61%
Cn1cc(Cl)c(C(=O)NNC(=S)Nc2cccc(Cl)c2)n1	-5.85%
O=c1c2ccccc2nc(-c2ccco2)n1-c1ccc(Br)cn1	11.8%
C/C(C=NNC(=O)CSc1nc2ccccc2n1C)=C\c1ccco1	3.58%
O=c1c2ccccc2nc(/C=C/c2ccco2)n1-c1ccccc1O	92% (active)
CC(=NNc1ccc(C(F)(F)F)cn1)c1ccncc1	1.19%
COc1ccc(-c2cc(C3CCN(c4ncccc4[N+](=O)[O-])CC3)[nH]n2)cc1	100% (active)
COc1ccccc1NC(=O)CC(C)=NNC(=O)c1ccccn1	3.4%
Cc1ccc(C(=O)/C=C/c2c(C)nn(-c3ccccc3)c2Cl)cc1	-4.9%
CC(=O)C(=NNc1ccccc1)Sc1nnc(-c2ccccc2)n1-c1ccccc1	-0.945%
O=C(O)CC1(CC(=O)Nc2cccc(C(F)(F)F)c2)CCCC1	-0.923%
COc1cccc(C2C3=C(N=c4sc(=Cc5cccc(O)c5)c(=O)n42)c2ccccc2CC3)c1OC (stereo not given)	-7.58%
CC(C)CC(=O)NC(=S)Nc1ccc(F)cc1F	86.4% (active)
CCOc1cc(C=NNC(=O)c2nnn(-c3nonc3N)c2C)ccc1OCc1cccc(F)c1	-21.1%
O=[N+]([O-])c1c(NCCO)cc(Sc2nc3ccccc3s2)c2nonc12	99.9% (active)
O=C(NN=Cc1cccs1)c1cnccn1	1.82%
NC1=NCC(Cc2ccc(O)cc2)N1CCc1cccc(F)c1 (stereo not given)	4.31% and -0.973%
COc1ccc(S(=O)(=O)N2CCN(c3ncnc4c(-c5ccccc5)nsc34)CC2)cc1	5.08%
CCC1=C(OC(=O)N(CC)CC)N2C(=O)OC(=NCC3CC3)[C@]2(Cc2ccccc2)C2C1=CCC1C(=O)N(CC(=O)OC)C(=O)C12 (stereo not given in full)	5.55%
CC1CN(C(C)CO)C(=O)Cc2cc(NC(=O)CCC(F)(F)F)ccc2OC1CN(C)S(=O)(=O)c1ccc(Cl)cc1 (stereo not given)	4.94%
O=C(Nc1nnc(-c2ccccc2)o1)c1cc(-c2cccs2)nc2ccccc12	96.3% (active)
